Compound activity (PubChem BioAssay)
AHR activator = activates the human aryl hydrocarbon receptor; P35869; AHR-responsive luciferase reporter cells, luminescence; activation, % at 5 µM; actives 2.5% (n = 320,000); in the data active means activation above about 47%
Target sequence (P35869 whole entry, looked up): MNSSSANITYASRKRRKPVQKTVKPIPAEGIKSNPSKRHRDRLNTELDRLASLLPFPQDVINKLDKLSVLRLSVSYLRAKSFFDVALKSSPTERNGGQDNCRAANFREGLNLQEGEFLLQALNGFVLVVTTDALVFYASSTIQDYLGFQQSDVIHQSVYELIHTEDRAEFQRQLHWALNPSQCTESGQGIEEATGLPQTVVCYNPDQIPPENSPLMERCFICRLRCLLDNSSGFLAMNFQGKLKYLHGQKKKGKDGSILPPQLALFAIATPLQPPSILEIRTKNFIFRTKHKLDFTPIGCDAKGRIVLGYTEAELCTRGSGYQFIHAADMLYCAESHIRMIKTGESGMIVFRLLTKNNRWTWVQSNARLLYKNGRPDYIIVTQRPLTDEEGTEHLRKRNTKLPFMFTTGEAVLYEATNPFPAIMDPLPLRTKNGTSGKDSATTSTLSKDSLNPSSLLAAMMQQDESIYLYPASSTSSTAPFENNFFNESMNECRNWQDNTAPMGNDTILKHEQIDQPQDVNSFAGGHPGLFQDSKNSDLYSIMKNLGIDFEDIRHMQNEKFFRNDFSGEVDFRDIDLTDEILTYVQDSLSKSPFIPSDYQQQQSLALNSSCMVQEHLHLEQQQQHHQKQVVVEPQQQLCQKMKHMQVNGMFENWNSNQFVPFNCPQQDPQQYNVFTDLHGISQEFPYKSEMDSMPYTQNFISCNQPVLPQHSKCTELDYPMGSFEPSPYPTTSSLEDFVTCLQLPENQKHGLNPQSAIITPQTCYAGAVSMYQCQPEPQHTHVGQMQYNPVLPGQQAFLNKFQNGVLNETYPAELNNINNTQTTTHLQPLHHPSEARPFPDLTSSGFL
HSF-1 act = increases HSF-1 driven luciferase reporter signal; NIH3T3-HGL HSF-1 luciferase reporter, MG132, 8 h; 100% = twice DMSO control signal; AID 504408; actives 1.7% (n = 300,000); activation, % at 9 µM;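 active means mean replicate activation of at least 50% with a set share of replicates each reaching 50%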
GAA850 FXN act = activators of GAA850 frataxin (FXN) promoter; HEK293 lucGAA850 FXN promoter luciferase reporter, 24 h; percent of 10 µM SAHA response; activation, % at 6 µM; actives 0.56% (n = 360,000);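 active means activation above the average of all compounds screened plus 3 SD, cutoff fixed separately per campaign, cut at about 7.5% in these data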
HSF1 inhib = HSF1 inhibition; AID 2098; activity change, negative = inhibition, % at 7.5 µM (by protocol); NIH3T3-HGL HSE-luciferase, MG132-induced, luminescence 8 h; hits give low values; actives 0.77% (n = 300,000);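 active means more than half of replicate wells show activity change below -50%, luminescence cut by over half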;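 further: luciferase reports HSF-1 transcriptional activity via heat shock element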
Each line names hits and unclear results; the compound was inactive in the other large screens. This is a sample that favours compounds with a hit; in the whole collection about 4.6% have one here.

CC(=O)Nc1ccc(NC(=O)Nc2ccc(C)cc2C)cc1	none
CCCOc1c(Br)cc(C(=O)NCC)cc1OC	AHR activator 79.0
COc1ccccc1C(=O)NNS(=O)(=O)c1ccc(F)cc1	none
Cc1cccc(CS(=O)(=O)Cc2ccc(C(=O)NCc3cccs3)o2)c1	HSF1 inhib -71
Cc1cc(C)c(C#N)c(SCC(=O)NC(C)(C)C)n1	HSF1 inhib -65
CCOc1ccc(NC(=O)c2ccc3c(=O)n(-c4ccc(OC)cc4OC)c(=S)[nH]c3c2)cc1	HSF1 inhib -81
CC(C)c1ccc(C(=O)NCc2ccc(Cl)cc2)cc1	HSF-1 act 57
Cc1cc(C)c(C#N)c(SCC(=O)C(C)(C)C)n1	AHR activator 59
Cc1ccc(OCCOCCOc2cccc3cccnc23)c(Br)c1	HSF-1 act 77
Cc1cccn2c(=O)c(C=NCCO)c(NCc3ccco3)nc12	none
c1ccc(N2CC3CCc4ccccc4C3=N2)cc1 (stereo unspecified)	AHR activator 57, HSF-1 act 57
Cc1cccc(NC(=S)NCCSc2ccc(Cl)cc2)c1	none
CC(C)CCNC(=O)Nc1ccc2c(c1)N(C)C(=O)CS2	AHR activator 47.3
CC(C)NC(=O)c1cc2c(-c3ccc(Cl)cc3)nn(C)c2s1	AHR activator 59
Cc1ccc(S(=O)(=O)N2CCOCC2)cc1N/N=C(\C#N)c1nc2ccccc2[nH]1	AHR activator 59
COc1ccc(Nc2ncnc3sc(-c4ccccc4)cc23)cc1	HSF1 inhib -71
CCCS(=O)(=O)N1CCC(C(=O)N2CCC(Cc3ccccc3)CC2)CC1	none
NC(=O)c1sc2nc(N3CCOCC3)c3c(c2c1N)CCCC3	none
S=c1[nH]nc(-c2ccc(Cl)cc2)n1/N=C/c1cccs1	AHR activator 75.2
O=C(CSc1nc2[nH]ncc2c(=O)[nH]1)NCCc1ccccc1	AHR activator 78
CC(=O)[C@H]1[C@H](c2cccc(Cl)c2)C(C#N)(C#N)[C@@H]2c3ccccc3C=CN21	AHR activator 101 (no result: GAA850 FXN act)
CCn1c(/C=C/c2cccc([N+](=O)[O-])c2)nc2ccccc2c1=O	AHR activator 68
COC(=O)c1ccc(COc2ccccc2/C=C(\C#N)C(=O)Nc2ccc(C)cc2C)cc1	none
COCC(=O)Nc1ccc(N2CCN(c3ccccc3)CC2)c(F)c1	none
CC(=O)N/C(N)=N/c1nc2cc([N+](=O)[O-])ccc2o1	HSF-1 act 72
Cc1ccc(-c2[nH]nc(N)c2N=Nc2ccccc2C)cc1	AHR activator 62
CC(=O)N/C(N)=N/c1nc2cc(C)ccc2o1	none
Nc1c(Nc2ccccc2)c2ccccc2oc1=O	HSF-1 act 87.8
COc1cc([N+](=O)[O-])ccc1NC(=O)Nc1ccc2c(c1)OCCO2	none
O=C(Nc1ccc(S(=O)(=O)N2CCOCC2)cc1)c1ccc(Cl)cc1Cl	HSF1 inhib -67
CN(CC(=O)Nc1cccc(F)c1)C(=O)c1ccc2c(c1)OCCO2	none
C=CCn1c(C)cc(C(=O)COC(=O)CNC(=O)c2ccccc2)c1C	HSF1 inhib -82
O=C(c1cc(-c2cccc(Cl)c2)nc2ccccc12)N1CCN(c2ccccn2)CC1	none
Cn1nnnc1Sc1ncnc2scc(-c3cccc(C(F)(F)F)c3)c12	none (no result: HSF-1 act, HSF1 inhib)
CC(=O)c1c(C)[nH]c(C(=O)Nc2cccnc2)c1C	AHR activator 57
COc1ccccc1CNC(=O)Cc1c[nH]c2ccccc12	none
O=C(CN1CCOCC1)NN=C(c1ccccc1)c1ccccc1	none
Cc1cc(C)c([N+](=O)[O-])cc1NCC(=O)N1CCN(c2ccccc2)CC1	none
CCOc1ccc2c(C)nc(NC3=NC(C)(C)C=C(C)N3)nc2c1	AHR activator 64
COc1ccc(CC(=O)N2CCC(C)(C(=O)NS(=O)(=O)C3CC3)C2)cc1OC (stereo unspecified)	none (no result: AHR activator, HSF-1 act, HSF1 inhib)
CN=C1N(C)C[C@@H]2[C@@H]3C(=O)N(C)C(=O)[C@@H]3[C@](Cc3ccccc3)(C(=O)OC)N12	none (no result: AHR activator, HSF-1 act, HSF1 inhib)
CCOC(=O)C1=CN(Cc2ccc(OC)cc2)C=C(C(=O)OCC)C1c1cccs1	HSF-1 act 51
CC(=N/O)/C(C)=N\NC(=O)c1ccccn1	HSF1 inhib -66
Cc1cccc(C(O)c2ncc(-c3ccc4ccccc4c3)[nH]2)c1C (stereo unspecified)	none (no result: AHR activator, HSF-1 act, HSF1 inhib)
C=CCOC(=O)C1=C(C)N=C2SCCC(=O)N2C1c1ccc(OC(=O)c2ccco2)cc1 (stereo unspecified)	none
Cc1ccc(NC(=O)c2cc(-c3cccs3)on2)cc1	none
Cc1ccc(-c2noc(CCC(=O)Nc3ccccc3C)n2)cc1	none
Cc1ccc(-c2cc(C(=O)NC3CCCC3)no2)cc1	none
O=C(Nc1ccc(NC(=O)c2cccnc2Cl)cc1)c1cccc(Cl)c1	none
O=C(OCC(=O)N1CCCCC1)c1cc(S(=O)(=O)N2CCOCC2)c(Cl)cc1Cl	none (no result: HSF-1 act, HSF1 inhib)
COc1cc2ccccc2cc1C(=O)Nc1nccs1	AHR activator 57
COc1ccc(NC(=O)c2csc(Cc3ccccc3)n2)cc1	none
O=C(N/N=C/c1ccc(O)cc1)c1[nH]c2ccc(Br)cc2c1-c1ccccc1	HSF1 inhib -58
COc1ccc(OC)c(/C=C2\SC(N3CCCCC3)=NC2=O)c1	AHR activator 74
COCc1ccc(-c2c(-c3ccccc3OC)sc3cc4c(cc23)OCO4)cc1	AHR activator 51 (no result: HSF-1 act, HSF1 inhib)
Cc1ccc(C2=Nc3ccccc3NC(C)(c3ccc(C)o3)C2)o1 (stereo unspecified)	HSF-1 act 53
O=C(O)CCc1ccc(S(=O)(=O)NCCc2ccccc2)cc1	none
Cc1ccc(SCc2nc(N)nc(Nc3ccccc3C)n2)c(C)c1	none
Cc1ccc(-n2cc(CNCCCn3cccn3)c(-c3cccc(C)c3)n2)cc1	none
CCOc1ccc2nc(COC(=O)c3cccc([N+](=O)[O-])c3)c(C(C)=O)[n+]([O-])c2c1	HSF-1 act 69
CCc1sc(C(=O)N2CCc3cc(OC)c(OC)cc3C2CC(=O)O)cc1C (stereo unspecified)	none (no result: HSF-1 act, HSF1 inhib)
Cc1nn(-c2cccc(C(=O)O)c2)c(C)c1Oc1ccccc1O	none
Cc1cc(C(C)(C)C)oc1C(=O)N(CC(=O)NC1CCCC1)c1ccc(F)cc1	none
CCN(CCCNC(=O)CNC(=O)c1nn(-c2ccc(OC)cc2OC)c(=O)c2ccccc12)c1cccc(C)c1	HSF-1 act 61
COCOc1ccc(/C=C/C(=O)c2c(O)cc(OCOC)cc2OCOC)cc1	none
Nc1cc[n+](CC(=O)c2ccc3c(c2)OCCO3)cc1	none
O=C(NNC(=S)NC(=O)c1ccc(Br)cc1)c1cccc([N+](=O)[O-])c1	AHR activator 53
Cc1ccnc(N(C(=O)c2cccs2)C(=O)c2cccs2)c1	AHR activator 50
Nc1nc(CSC(=S)N2CCCCC2)nc(Nc2ccccc2)n1	HSF1 inhib -81
CCCc1cc(=O)oc2cc(C)c(CN3CCCC3)c(O)c12	HSF-1 act 63
CC1CCc2sc(C(=O)N/N=C/c3ccc([N+](=O)[O-])cc3)cc2C1 (stereo unspecified)	AHR activator 65
Cc1ccc(NC(=O)Nc2ccc3c(c2)OCO3)c(Br)c1	none
CN(Cc1cccc2cnccc12)C(=O)CCc1nnc(CCc2ccccc2)o1	none
CC(C)(C)c1ccc(/C=N/Nc2ccc(C(=O)O)cc2)cc1	HSF1 inhib -86
CCc1nnc(NC(=O)C2CCN(C(=O)NC3CCCCC3)CC2)s1	none
Cc1ccccc1-n1c(-c2cccnc2)n[nH]c1=S	none
Cc1nc(NC(=O)CCc2ccccc2)ccc1Br	none
O=C(COc1ccccc1[N+](=O)[O-])Nc1ccc2c(c1)OCO2	none
CCC(=O)Nc1cccc(-c2cn3ccsc3n2)c1	AHR activator 54
CCN1CCN(c2ccc(N=Cc3ccc(O)cc3O)cc2)CC1	none
